Values without a mark were called inactive. Calls come from the whole dose curve. Records with an inconclusive call do not appear.
Target: Acetylcholinesterase (Homo sapiens) (UniProt P22303)
Test: Acetylcholinesterase (AChE) small molecule antagonists: fluorescence cell-based qHTS assay (AID 1347398); note: nearly all actives have a fitted effect of over 50% in size
Details: SH-SY5Y cells; Potency: AChE activity; outcome: AChE activity; series mostly up to 115 µM; activity change, negative = inhibition: at the top concentration
In short: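 SH-SY5Y, 2,000 cells/well, attached overnight; cmpd 30 min 37 C; acetylthiocholine/Thiolite Green cocktail 40 min RT; fluorescence Ex/Em 490/520 nm.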
% is set by controls: 0 for no effect and ±100 for the full control effect.

Acetylcholinesterase (Homo sapiens), sequence (P22303 whole entry, looked up): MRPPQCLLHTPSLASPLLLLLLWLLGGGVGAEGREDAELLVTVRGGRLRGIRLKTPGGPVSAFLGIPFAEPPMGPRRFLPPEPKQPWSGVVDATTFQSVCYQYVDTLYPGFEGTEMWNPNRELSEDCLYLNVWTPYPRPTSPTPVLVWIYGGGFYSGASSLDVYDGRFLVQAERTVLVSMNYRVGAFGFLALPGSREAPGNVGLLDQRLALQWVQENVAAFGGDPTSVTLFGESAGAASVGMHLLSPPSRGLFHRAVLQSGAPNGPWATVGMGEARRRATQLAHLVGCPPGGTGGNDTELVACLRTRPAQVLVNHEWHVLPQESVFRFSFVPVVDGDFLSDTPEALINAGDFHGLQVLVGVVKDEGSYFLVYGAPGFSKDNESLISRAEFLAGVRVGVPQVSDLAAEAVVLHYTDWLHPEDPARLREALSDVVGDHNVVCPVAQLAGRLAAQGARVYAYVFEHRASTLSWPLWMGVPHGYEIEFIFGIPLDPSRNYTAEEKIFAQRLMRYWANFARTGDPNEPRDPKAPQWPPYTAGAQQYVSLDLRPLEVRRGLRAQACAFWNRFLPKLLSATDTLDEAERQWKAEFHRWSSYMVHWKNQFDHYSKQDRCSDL

How did the “activity change, negative = inhibition” value turn out when `CC1(C)CC(N)CC(C)(C)N1` was run?
Its value is 0.516%.

How did the “activity change, negative = inhibition” value turn out when `COc1ncnc(NS(=O)(=O)c2ccc(N)cc2)c1OC` was run?
Its value is 5.97% [at 53.7 µM].

`CCCCCCCCCCCCCCC1CO1` (configuration not stated) was tested. Which “activity change, negative = inhibition” value did it give?
Its value is 1.6%.

`CCc1cccc(CC)c1NC(=O)C(=O)O` was tested. Which “activity change, negative = inhibition” value did it give?
Its value is -3.86%.

Which “activity change, negative = inhibition” value does the source give for `NC(=O)c1ccncc1` here?
Its value is -3.27%.

Which “activity change, negative = inhibition” value does the source give for `CCN(C(=O)N(CC)c1ccccc1)c1ccccc1` here?
The value was -7.8%.

How did the “activity change, negative = inhibition” value turn out when `COc1ccc(OC(=O)N(CC(=O)O)Cc2ccc(OCCc3nc(-c4ccccc4)oc3C)cc2)cc1` was run?
The value was -6.61% [at 53.7 µM].

With `CCCC(=O)OCCc1ccccc1` as the molecule, how does the “activity change, negative = inhibition” value read?
Its value is 0.596%.

With `O=S(=O)(O)c1ccc(Nc2nc(Nc3ccc(/C=C/c4ccc(Nc5nc(Nc6ccc(S(=O)(=O)O)cc6)nc(N(CCO)CCO)n5)cc4S(=O)(=O)O)c(S(=O)(=O)O)c3)nc(N(CCO)CCO)n2)cc1` as the molecule, how does the “activity change, negative = inhibition” value read?
Its value is 1.24% [at 53.7 µM].

Which “activity change, negative = inhibition” value does the source give for `O=C(OC(=O)c1ccccc1)c1ccccc1` here?
The value was 1.52%.

With `CCOC(=O)CC(=O)C(=O)OCC` as the molecule, how does the “activity change, negative = inhibition” value read?
The value was -0.0086%.

With `C/C=C/C=C/C=O` as the molecule, how does the “activity change, negative = inhibition” value read?
The value was 0.716%.

`CCOC(=O)c1ccc(N(C)C)cc1` was tested. Which “activity change, negative = inhibition” value did it give?
Its value is -1.16%.

`CCOC(=O)/C=C/C(=O)OCC` was tested. Which “activity change, negative = inhibition” value did it give?
Its value is -0.0358%.

With `CC(CSC(=O)c1ccccc1)C(=O)N1C[C@@H](Sc2ccccc2)C[C@H]1C(=O)O` (some centres not stated) as the molecule, how does the activity change, negative = inhibition read?
The activity change, negative = inhibition was 13.2% [at 23.8 µM].

`COc1ccc2nc(NC(=O)Nc3ccccc3)sc2c1` was tested. Which “activity change, negative = inhibition” value did it give?
The value was 6.7% [at 53.7 µM].

`CC1=CC(=O)CC(C)(C)C1=O` was tested. Which “activity change, negative = inhibition” value did it give?
The value was -13.9%.

Target: Acetylcholinesterase (Homo sapiens) (UniProt P22303)
Test: Acetylcholinesterase (AChE) small molecule antagonists: enzyme-based qHTS assay with human liver microsomes (AID 1347399); note: nearly all actives have a fitted effect of over 60% in size
Details: Potency: qHTS inhibition; outcome: qHTS inhibition; series mostly up to 115 µM; activity change, negative = inhibition: at the top concentration
In short: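 Recombinant human AChE (50 mU/mL in the enzyme mix) and human liver microsomes (0.25 mg/mL final) were preincubated with compound and NADPH (0.25 mg/mL final) for 30 min at 37 C. Acetylthiocholine/DTNB was then added; thiocholine was read colorimetrically after 10 min at room temperature.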

Which “activity change, negative = inhibition” value does the source give for `O=C(O)c1cccc(-c2noc(-c3ccccc3F)n2)c1` here?
Its value is 2.19% [at 53 µM].

`CCC(OCCCOC)OC(C)=O` (configuration not stated) was tested. Which “activity change, negative = inhibition” value did it give?
The value was 0%.

Which “activity change, negative = inhibition” value does the source give for `OCCN1CN(CCO)CN(CCO)C1` here?
Its value is 0.324%.

For `CCN(CC)c1ccc2c(-c3ccc(S(=O)(=O)O)cc3S(=O)(=O)[O-])c3ccc(=[N+](CC)CC)cc-3oc2c1`, which “activity change, negative = inhibition” value is on record?
The value was 11.6%.

How did the “activity change, negative = inhibition” value turn out when `Cc1cccc(N(C)C)c1` was run?
Its value is -2.11%.

How did the “activity change, negative = inhibition” value turn out when `CCCCCCCCCOC(=O)c1ccccc1C(=O)OCCCCCCCCC` was run?
Its value is -1.9%.

How did the “activity change, negative = inhibition” value turn out when `CC1=C(O)C(=O)C(C)O1` (configuration not stated) was run?
The value was -1.32%.

`CCCCCCCCCCCCS(=O)(=O)Cl` was tested. Which activity change, negative = inhibition did it give?
The activity change, negative = inhibition was 0.324% [at 23.6 µM].

With `CN1[C@@H]2CC[C@H]1CC(OC(=O)C(O)c1ccccc1)C2` (some centres not stated) as the molecule, how does the “activity change, negative = inhibition” value read?
Its value is -0.885% [at 53 µM].

Which “activity change, negative = inhibition” value does the source give for `CC(C(=O)O)c1ccc2c(c1)Cc1cccnc1O2` (configuration not stated) here?
The value was -2.78% [at 53 µM].

For `CCCCCCCCCC(C)=O`, which “activity change, negative = inhibition” value is on record?
Its value is -2.76%.

`CC1=NS(=O)(=O)c2cc(Cl)ccc2N1` was tested. Which “activity change, negative = inhibition” value did it give?
Its value is -1.01% [at 53 µM].

How did the “activity change, negative = inhibition” value turn out when `O=S(=O)(O)c1ccccc1O` was run?
Its value is 0.446%.

Which “activity change, negative = inhibition” value does the source give for `N#Cc1ccc(C/C(=N/NC(=O)Nc2ccc(OC(F)(F)F)cc2)c2cccc(C(F)(F)F)c2)cc1` here?
Its value is -0.158%.

How did the “activity change, negative = inhibition” value turn out when `CC(=O)c1c(C)cc(C(C)(C)C)cc1C` was run?
Its value is -0.298%.

How did the “activity change, negative = inhibition” value turn out when `[Ca+2]` was run?
The value was -0.318%.

How did the “activity change, negative = inhibition” value turn out when `O=C1NC(=O)c2cc([N+](=O)[O-])ccc21` was run?
Its value is -1.86%.

How did the “activity change, negative = inhibition” value turn out when `OC[C@H]1O[C@@H](O[C@@H]2[C@@H](CO)O[C@](O)(CO)[C@H]2O)[C@H](O)[C@@H](O)[C@H]1O` was run?
The value was 0.194% [at 53 µM].

How did the “activity change, negative = inhibition” value turn out when `CC(=O)CCC1=C(C)CCCC1(C)C` was run?
Its value is 1.18%.

For `COc1cccc(Br)c1`, which “activity change, negative = inhibition” value is on record?
Its value is -0.448%.

For `Cc1ccc2sc3cccc(C)c3c2c1`, which “activity change, negative = inhibition” value is on record?
The value was 0.733%.

Which “activity change, negative = inhibition” value does the source give for `COc1ccc2cccc(CCNC(C)=O)c2c1` here?
Its value is -3.16% [at 53 µM].

How did the “activity change, negative = inhibition” value turn out when `COc1ccc(OC)c(Cl)c1` was run?
Its value is -0.461%.

For `CC1(C)CC(N)CC(C)(C)N1`, which “activity change, negative = inhibition” value is on record?
The value was 0.917%.

`COc1ncnc(NS(=O)(=O)c2ccc(N)cc2)c1OC` was tested. Which “activity change, negative = inhibition” value did it give?
The value was -0.281% [at 53 µM].

How did the “activity change, negative = inhibition” value turn out when `CCCCCCCCCCCCCCC1CO1` (configuration not stated) was run?
The value was -1.19%.

Which “activity change, negative = inhibition” value does the source give for `CCc1cccc(CC)c1NC(=O)C(=O)O` here?
Its value is 0.0037%.

With `NC(=O)c1ccncc1` as the molecule, how does the “activity change, negative = inhibition” value read?
Its value is -0.853%.

With `CCN(C(=O)N(CC)c1ccccc1)c1ccccc1` as the molecule, how does the “activity change, negative = inhibition” value read?
Its value is 0.38%.

Which “activity change, negative = inhibition” value does the source give for `COc1ccc(OC(=O)N(CC(=O)O)Cc2ccc(OCCc3nc(-c4ccccc4)oc3C)cc2)cc1` here?
Its value is -1.33% [at 53 µM].

`CCCC(=O)OCCc1ccccc1` was tested. Which “activity change, negative = inhibition” value did it give?
The value was -1.05%.

For `O=S(=O)(O)c1ccc(Nc2nc(Nc3ccc(/C=C/c4ccc(Nc5nc(Nc6ccc(S(=O)(=O)O)cc6)nc(N(CCO)CCO)n5)cc4S(=O)(=O)O)c(S(=O)(=O)O)c3)nc(N(CCO)CCO)n2)cc1`, which “activity change, negative = inhibition” value is on record?
The value was 0.459% [at 53 µM].

`O=C(OC(=O)c1ccccc1)c1ccccc1` was tested. Which “activity change, negative = inhibition” value did it give?
The value was -0.282%.

How did the “activity change, negative = inhibition” value turn out when `CCOC(=O)CC(=O)C(=O)OCC` was run?
The value was -0.861%.

With `C/C=C/C=C/C=O` as the molecule, how does the “activity change, negative = inhibition” value read?
Its value is 3.02%.

With `CCOC(=O)c1ccc(N(C)C)cc1` as the molecule, how does the “activity change, negative = inhibition” value read?
The value was -1.23%.

`CCOC(=O)/C=C/C(=O)OCC` was tested. Which “activity change, negative = inhibition” value did it give?
The value was 2.31%.

For `CC(CSC(=O)c1ccccc1)C(=O)N1C[C@@H](Sc2ccccc2)C[C@H]1C(=O)O` (some centres not stated), which activity change, negative = inhibition is on record?
The activity change, negative = inhibition was 2.18% [at 23.6 µM].

Which “activity change, negative = inhibition” value does the source give for `COc1ccc2nc(NC(=O)Nc3ccccc3)sc2c1` here?
The value was 0% [at 53 µM].

With `CC1=CC(=O)CC(C)(C)C1=O` as the molecule, how does the “activity change, negative = inhibition” value read?
The value was -0.171%.

Source: PubChem BioAssay (Tox21)
